Assay results as given in ChEMBL document CHEMBL1961873, “Compounds: GSK PKIS; Assays: Nanosyn kinase panel” (2012).

What was measured:
[1] = target: Sphingosine kinase 1 (Homo sapiens) (UniProt Q9NYA1); settings: at 1 µM;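 further: mean SPHK1 inhibition value reported from the GSK PKIS kinase panel screen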
[2] = target: T1, Sphingosine kinase 2 (Homo sapiens) (UniProt Q9NRA0); settings: at 0.1 µM
T1 sequence (whole entry): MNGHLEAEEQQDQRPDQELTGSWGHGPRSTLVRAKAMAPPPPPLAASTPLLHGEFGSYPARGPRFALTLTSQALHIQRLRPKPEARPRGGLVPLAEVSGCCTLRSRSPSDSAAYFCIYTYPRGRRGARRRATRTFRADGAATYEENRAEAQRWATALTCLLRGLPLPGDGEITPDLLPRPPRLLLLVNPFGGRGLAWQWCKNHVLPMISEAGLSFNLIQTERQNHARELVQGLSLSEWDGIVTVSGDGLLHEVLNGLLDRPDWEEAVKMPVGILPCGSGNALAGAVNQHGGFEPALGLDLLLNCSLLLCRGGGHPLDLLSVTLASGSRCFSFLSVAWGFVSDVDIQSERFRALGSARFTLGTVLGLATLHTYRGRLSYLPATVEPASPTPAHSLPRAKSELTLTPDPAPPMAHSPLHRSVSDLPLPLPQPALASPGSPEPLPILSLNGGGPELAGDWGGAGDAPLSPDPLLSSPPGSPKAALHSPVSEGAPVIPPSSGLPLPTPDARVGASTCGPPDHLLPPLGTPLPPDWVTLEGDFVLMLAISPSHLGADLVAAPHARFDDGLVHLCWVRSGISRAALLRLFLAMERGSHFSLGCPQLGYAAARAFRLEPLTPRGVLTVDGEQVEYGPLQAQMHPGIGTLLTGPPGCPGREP

[3] = target: T1, Sphingosine kinase 2 (Homo sapiens); settings: at 1 µM
[4] = target: Casein kinase II subunit alpha (Homo sapiens) (UniProt P68400); settings: at 1 µM;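 further: reported value is the mean CK2 inhibition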
[5] = target: T2, Inhibitor of nuclear factor kappa-B kinase subunit alpha (Homo sapiens) (UniProt O15111); settings: at 0.1 µM
T2 sequence (whole entry): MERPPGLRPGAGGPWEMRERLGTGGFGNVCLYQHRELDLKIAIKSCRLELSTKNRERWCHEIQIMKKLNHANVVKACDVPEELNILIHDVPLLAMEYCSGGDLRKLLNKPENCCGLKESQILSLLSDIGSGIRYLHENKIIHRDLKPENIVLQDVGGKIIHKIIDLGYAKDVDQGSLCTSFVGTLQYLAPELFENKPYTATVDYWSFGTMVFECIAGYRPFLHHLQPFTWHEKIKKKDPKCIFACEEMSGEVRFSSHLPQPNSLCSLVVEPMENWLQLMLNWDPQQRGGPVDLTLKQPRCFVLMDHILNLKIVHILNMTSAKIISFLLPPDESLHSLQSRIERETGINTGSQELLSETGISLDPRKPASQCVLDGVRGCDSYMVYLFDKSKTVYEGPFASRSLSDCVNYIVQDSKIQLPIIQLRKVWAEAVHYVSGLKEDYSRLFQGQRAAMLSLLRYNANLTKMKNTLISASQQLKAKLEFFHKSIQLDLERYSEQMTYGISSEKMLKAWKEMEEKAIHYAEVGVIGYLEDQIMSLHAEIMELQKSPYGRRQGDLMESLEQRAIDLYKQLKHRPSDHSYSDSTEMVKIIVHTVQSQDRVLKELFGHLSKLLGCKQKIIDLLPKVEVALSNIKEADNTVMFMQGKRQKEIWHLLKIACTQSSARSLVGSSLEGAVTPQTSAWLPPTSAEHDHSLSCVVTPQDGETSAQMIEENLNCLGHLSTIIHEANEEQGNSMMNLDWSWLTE

[6] = target: T2, Inhibitor of nuclear factor kappa-B kinase subunit alpha (Homo sapiens); settings: at 1 µM
[7] = target: T3, Inhibitor of nuclear factor kappa-B kinase subunit beta (Homo sapiens) (UniProt O14920); settings: at 0.1 µM
T3 sequence (whole entry): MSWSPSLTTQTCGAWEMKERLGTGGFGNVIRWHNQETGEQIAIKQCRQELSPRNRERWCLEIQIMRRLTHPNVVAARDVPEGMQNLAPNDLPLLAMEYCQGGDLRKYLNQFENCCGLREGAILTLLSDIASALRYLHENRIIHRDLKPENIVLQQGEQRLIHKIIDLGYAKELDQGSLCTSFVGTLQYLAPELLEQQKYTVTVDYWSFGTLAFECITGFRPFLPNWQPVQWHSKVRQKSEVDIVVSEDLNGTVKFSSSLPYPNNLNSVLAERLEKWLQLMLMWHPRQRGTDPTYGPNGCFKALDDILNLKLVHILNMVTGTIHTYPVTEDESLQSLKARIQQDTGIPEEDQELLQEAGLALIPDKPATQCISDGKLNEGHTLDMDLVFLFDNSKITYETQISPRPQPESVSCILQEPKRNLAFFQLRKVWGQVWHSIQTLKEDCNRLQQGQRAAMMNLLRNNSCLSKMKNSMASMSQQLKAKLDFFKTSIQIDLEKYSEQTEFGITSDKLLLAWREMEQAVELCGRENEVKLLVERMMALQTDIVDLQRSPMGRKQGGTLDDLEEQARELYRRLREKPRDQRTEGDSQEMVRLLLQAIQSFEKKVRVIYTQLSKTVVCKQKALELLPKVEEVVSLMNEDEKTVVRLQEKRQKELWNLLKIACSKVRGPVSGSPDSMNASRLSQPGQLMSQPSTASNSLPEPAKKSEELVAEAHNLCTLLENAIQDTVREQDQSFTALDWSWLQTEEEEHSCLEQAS

[8] = target: T3, Inhibitor of nuclear factor kappa-B kinase subunit beta (Homo sapiens); settings: at 1 µM
[9] = target: T4, Inhibitor of nuclear factor kappa-B kinase subunit epsilon (Homo sapiens) (UniProt Q14164); settings: at 0.1 µM
T4 sequence (whole entry): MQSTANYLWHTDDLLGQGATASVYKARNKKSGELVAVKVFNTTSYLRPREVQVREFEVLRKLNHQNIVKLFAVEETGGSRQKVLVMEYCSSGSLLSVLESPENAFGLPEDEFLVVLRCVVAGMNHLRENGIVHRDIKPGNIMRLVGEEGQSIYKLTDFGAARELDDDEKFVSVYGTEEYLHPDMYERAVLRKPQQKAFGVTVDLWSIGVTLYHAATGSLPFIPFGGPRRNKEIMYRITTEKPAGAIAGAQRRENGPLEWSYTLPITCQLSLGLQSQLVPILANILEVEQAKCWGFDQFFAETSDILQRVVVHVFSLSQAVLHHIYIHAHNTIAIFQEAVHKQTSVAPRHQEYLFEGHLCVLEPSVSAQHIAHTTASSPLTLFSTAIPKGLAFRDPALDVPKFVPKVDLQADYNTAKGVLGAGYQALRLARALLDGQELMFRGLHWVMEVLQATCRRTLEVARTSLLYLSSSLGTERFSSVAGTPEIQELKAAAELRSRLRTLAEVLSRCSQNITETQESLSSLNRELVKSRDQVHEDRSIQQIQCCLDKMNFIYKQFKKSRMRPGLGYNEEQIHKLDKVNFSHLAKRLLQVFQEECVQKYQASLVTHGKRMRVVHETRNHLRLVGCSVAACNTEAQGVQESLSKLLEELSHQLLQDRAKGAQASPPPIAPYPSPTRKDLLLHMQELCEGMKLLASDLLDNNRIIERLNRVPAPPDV

[10] = target: T4, Inhibitor of nuclear factor kappa-B kinase subunit epsilon (Homo sapiens); settings: at 1 µM
[11] = target: T5, Serine/threonine-protein kinase Nek1 (Homo sapiens) (UniProt Q96PY6); settings: at 0.1 µM
T5 sequence (whole entry): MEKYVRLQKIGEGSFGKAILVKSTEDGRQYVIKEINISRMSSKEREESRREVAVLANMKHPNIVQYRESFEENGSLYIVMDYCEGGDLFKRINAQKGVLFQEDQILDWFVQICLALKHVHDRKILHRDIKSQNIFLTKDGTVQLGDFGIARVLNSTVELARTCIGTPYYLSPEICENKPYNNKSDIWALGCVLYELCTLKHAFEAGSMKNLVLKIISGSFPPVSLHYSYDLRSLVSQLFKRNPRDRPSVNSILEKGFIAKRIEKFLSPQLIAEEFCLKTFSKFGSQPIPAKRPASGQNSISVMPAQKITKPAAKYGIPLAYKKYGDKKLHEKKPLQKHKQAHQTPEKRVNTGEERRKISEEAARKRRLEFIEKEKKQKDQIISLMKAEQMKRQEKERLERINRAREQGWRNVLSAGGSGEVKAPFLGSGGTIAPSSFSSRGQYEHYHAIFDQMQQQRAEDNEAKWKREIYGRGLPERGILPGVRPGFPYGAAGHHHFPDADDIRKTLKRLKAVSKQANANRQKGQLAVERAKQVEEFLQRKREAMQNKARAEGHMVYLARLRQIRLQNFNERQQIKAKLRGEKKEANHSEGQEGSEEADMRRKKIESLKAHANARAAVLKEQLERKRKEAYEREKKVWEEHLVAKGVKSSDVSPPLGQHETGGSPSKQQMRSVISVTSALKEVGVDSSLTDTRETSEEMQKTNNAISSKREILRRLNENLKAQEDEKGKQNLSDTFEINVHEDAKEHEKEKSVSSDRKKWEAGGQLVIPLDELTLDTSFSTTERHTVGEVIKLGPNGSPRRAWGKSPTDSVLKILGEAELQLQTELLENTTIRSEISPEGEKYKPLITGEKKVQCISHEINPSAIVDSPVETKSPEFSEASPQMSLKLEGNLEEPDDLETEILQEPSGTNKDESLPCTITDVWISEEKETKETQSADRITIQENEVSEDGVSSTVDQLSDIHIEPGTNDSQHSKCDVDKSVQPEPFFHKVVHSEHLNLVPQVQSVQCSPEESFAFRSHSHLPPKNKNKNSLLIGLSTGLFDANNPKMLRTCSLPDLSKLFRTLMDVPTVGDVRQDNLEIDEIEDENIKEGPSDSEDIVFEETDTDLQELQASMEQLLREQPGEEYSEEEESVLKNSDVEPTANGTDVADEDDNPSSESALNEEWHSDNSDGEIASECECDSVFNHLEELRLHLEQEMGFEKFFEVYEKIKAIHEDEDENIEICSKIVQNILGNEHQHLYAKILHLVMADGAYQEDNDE

[12] = target: T5, Serine/threonine-protein kinase Nek1 (Homo sapiens); settings: at 1 µM
[13] = target: T6, Serine/threonine-protein kinase Nek2 (Homo sapiens) (UniProt P51955); settings: at 0.1 µM
T6 sequence (whole entry): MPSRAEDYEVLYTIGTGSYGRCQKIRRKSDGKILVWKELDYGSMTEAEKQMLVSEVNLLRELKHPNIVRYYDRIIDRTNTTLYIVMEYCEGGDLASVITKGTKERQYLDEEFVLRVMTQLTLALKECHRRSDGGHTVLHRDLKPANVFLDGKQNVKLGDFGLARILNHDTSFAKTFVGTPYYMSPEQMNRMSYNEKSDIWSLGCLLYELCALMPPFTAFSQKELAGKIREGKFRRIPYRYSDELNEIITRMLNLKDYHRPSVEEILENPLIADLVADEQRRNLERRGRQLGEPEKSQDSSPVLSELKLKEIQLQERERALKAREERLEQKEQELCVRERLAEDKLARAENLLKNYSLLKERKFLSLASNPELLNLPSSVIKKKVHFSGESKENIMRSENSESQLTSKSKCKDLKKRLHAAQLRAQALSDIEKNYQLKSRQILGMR

[14] = target: T6, Serine/threonine-protein kinase Nek2 (Homo sapiens); settings: at 1 µM
[15] = target: Serine/threonine-protein kinase Nek6 (Homo sapiens) (UniProt Q9HC98); settings: at 0.1 µM
[16] = target: Serine/threonine-protein kinase Nek6 (Homo sapiens) (UniProt Q9HC98); settings: at 1 µM
[17] = target: Serine/threonine-protein kinase Nek7 (Homo sapiens) (UniProt Q8TDX7); settings: at 0.1 µM
[18] = target: Serine/threonine-protein kinase Nek7 (Homo sapiens) (UniProt Q8TDX7); settings: at 1 µM
[19] = target: T7, Serine/threonine-protein kinase Nek9 (Homo sapiens) (UniProt Q8TD19); settings: at 0.1 µM;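 further: reported value is the mean percent inhibition of NEK9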
T7 sequence (whole entry): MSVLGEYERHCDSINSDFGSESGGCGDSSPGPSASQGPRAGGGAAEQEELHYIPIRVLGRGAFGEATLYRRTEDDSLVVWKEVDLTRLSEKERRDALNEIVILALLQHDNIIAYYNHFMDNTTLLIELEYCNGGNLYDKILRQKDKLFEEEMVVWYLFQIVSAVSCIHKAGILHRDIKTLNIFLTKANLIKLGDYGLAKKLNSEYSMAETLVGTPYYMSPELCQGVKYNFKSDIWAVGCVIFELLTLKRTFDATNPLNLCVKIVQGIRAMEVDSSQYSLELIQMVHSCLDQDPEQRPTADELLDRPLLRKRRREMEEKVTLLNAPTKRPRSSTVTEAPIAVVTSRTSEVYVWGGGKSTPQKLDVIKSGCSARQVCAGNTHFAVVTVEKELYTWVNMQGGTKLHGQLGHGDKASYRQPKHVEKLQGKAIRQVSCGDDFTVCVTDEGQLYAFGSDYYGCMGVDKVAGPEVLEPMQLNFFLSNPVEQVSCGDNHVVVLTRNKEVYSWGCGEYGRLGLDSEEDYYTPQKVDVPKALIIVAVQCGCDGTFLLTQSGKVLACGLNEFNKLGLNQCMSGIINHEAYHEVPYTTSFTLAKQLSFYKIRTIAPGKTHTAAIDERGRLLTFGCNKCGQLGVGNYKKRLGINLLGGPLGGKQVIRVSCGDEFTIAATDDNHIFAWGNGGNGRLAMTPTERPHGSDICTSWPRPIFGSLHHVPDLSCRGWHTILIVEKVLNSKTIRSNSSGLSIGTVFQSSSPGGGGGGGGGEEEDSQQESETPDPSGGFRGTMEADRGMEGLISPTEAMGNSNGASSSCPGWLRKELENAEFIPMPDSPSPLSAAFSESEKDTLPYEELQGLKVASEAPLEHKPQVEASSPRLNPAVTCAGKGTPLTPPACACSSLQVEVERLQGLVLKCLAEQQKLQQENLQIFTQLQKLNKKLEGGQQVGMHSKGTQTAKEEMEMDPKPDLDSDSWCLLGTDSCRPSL

Sequence of Serine/threonine-protein kinase Nek7 (Homo sapiens) (Q8TDX7 whole entry, looked up): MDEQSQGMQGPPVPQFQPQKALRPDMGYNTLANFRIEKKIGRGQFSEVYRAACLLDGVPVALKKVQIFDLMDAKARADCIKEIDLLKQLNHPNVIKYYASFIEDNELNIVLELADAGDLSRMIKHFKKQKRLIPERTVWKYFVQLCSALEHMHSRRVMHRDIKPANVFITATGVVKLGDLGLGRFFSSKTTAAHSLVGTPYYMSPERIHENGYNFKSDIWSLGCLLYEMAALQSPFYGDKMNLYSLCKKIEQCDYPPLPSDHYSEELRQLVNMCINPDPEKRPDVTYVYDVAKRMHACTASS
Sequence of Serine/threonine-protein kinase Nek6 (Homo sapiens) (Q9HC98 whole entry): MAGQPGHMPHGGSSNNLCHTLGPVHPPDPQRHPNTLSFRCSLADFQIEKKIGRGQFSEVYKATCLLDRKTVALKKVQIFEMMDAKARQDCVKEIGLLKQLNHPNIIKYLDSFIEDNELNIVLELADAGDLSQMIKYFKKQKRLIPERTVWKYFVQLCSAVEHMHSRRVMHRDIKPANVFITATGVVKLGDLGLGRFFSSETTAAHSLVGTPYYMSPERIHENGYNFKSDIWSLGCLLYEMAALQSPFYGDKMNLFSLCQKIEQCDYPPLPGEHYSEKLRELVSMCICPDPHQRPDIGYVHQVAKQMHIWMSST
Sequence of Sphingosine kinase 1 (Homo sapiens) (Q9NYA1 whole entry): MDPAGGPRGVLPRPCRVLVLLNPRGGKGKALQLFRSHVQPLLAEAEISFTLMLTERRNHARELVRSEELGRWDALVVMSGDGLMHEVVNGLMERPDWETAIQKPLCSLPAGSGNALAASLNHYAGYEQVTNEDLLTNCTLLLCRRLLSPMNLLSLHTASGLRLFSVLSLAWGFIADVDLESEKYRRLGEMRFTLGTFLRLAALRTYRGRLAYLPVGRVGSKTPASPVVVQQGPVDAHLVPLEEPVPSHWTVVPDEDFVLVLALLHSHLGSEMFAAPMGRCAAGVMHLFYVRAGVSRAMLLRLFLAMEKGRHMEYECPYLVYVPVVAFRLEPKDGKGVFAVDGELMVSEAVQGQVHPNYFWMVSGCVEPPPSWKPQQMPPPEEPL
Sequence of Casein kinase II subunit alpha (Homo sapiens) (P68400 whole entry, looked up): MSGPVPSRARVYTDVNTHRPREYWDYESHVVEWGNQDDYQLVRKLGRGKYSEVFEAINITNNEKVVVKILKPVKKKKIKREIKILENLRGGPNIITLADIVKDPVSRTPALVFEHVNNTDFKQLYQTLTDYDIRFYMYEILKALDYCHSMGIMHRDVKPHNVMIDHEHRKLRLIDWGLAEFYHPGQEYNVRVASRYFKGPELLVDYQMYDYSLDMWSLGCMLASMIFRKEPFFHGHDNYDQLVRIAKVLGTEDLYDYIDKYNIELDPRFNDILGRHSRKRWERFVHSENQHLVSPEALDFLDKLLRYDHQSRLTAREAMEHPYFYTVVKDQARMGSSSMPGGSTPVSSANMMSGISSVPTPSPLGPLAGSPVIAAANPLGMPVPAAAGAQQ

Compound `CCC(=O)Nc1ccc(C)c(-c2ccc(C(=O)NCC3CC3)cc2)c1` has an inhibition [1] of 0.8%, an inhibition [2] of -0.3% and an inhibition [3] of 0.9%. For the same compound, the inhibition [4] was 2.11%, the inhibition [5] was 10.5% and the inhibition [6] was 7.65%. The inhibition [7] was 5.07%, the inhibition [8] was 5.57% and the inhibition [9] was 9.75%. For the same compound, the inhibition [10] was 4.21%, the inhibition [11] was 2.34% and the inhibition [12] was 2.64%. The inhibition [13] was 4.55%, the inhibition [14] was 0.77% and the inhibition [15] was 2.45%. The inhibition [16] was 0.12%, the inhibition [17] was 3.13% and the inhibition [18] was 8.32%. It also gave an inhibition [19] of 8.46%.
